Legend:
Test in all cases: PBM binding z-score (relative to random genomic background probes); higher = stronger binding; sequences stand for … in GC…GCGATTGACAGCGTAGAATGAAGG
[1] = test system: FXR:RXRa (NR concentration 270 nM, RXRa partner concentration 90 nM)
In short: (§1)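 For binding z-scores, the reference was random background probes on custom Agilent 4×180K protein-binding microarrays. These arrays were incubated 1 h with ligand-free nuclear receptor dimers in PBS pH 7.4, 2% milk, 0.02% Triton X-100, 1 mM DTT, 0.2 mg/mL BSA and 0.4 mg/ml salmon testes DNA. Fluorescence was scanned after antibody detection of each partner (one per run) and regression-normalized.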

[2] = test system: LXRa:RXRa (NR concentration 270 nM, RXRa partner concentration 90 nM)
In short: as §1

[3] = test system: LXRa homodimer (NR concentration 270 nM)
In short: as §1

[4] = test system: LXRb:RXRa (NR concentration 270 nM, RXRa partner concentration 90 nM)
In short: as §1

[5] = test system: LXRb homodimer (NR concentration 270 nM)
In short: as §1

[6] = test system: PPARa:RXRa (NR concentration 270 nM, RXRa partner concentration 90 nM)
In short: as §1

[7] = test system: PPARg:RXRa (NR concentration 180 nM, RXRa partner concentration 90 nM)
In short: as §1

[8] = test system: PPARg:RXRa 270nM:90nM, anti-RXR (NR concentration 270 nM, RXRa partner concentration 90 nM)
In short: as §1

[9] = test system: PPARg:RXRa 30nM:10nM, anti-RXR (NR concentration 30 nM, RXRa partner concentration 10 nM)
In short: as §1

[10] = test system: PPARg:RXRa 90nM:30nM, anti-RXR (NR concentration 90 nM, RXRa partner concentration 30 nM)
In short: as §1

[11] = test system: PPARg:RXRa DBDmut IVT, anti-RXR (DBD mutation: RXRa K156A/R161A, NR concentration 270 nM, RXRa partner concentration 90 nM)
In short: as §1

[12] = test system: PPARg:RXRa IVT, anti-PPARg (NR concentration 270 nM, RXRa partner concentration 90 nM)
In short: as §1

[13] = test system: PPARg DBDmut:RXRa IVT, anti-PPARg (DBD mutation: PPARg1 K132A/R137A, NR concentration 270 nM, RXRa partner concentration 90 nM)
In short: as §1

[14] = test system: PPARg DBDmut IVT, anti-PPARg (DBD mutation: PPARg1 K132A/R137A, NR concentration 270 nM)
In short: as §1

[15] = test system: PPARg homodimer (NR concentration 180 nM)
In short: as §1

[16] = test system: PXR:RXRa (NR concentration 270 nM, RXRa partner concentration 90 nM)
In short: as §1

[17] = test system: PXR homodimer (NR concentration 270 nM)
In short: as §1

[18] = test system: RARa:RXR (NR concentration 270 nM, RXRa partner concentration 90 nM)
In short: as §1

[19] = test system: RARa homodimer (NR concentration 270 nM)
In short: as §1

[20] = test system: RARb:RXRa (NR concentration 270 nM, RXRa partner concentration 90 nM)
In short: as §1

| Sequence | PBM binding z-score [1] | PBM binding z-score [2] | PBM binding z-score [3] | PBM binding z-score [4] | PBM binding z-score [5] | PBM binding z-score [6] | PBM binding z-score [7] | PBM binding z-score [8] | PBM binding z-score [9] | PBM binding z-score [10] | PBM binding z-score [11] | PBM binding z-score [12] | PBM binding z-score [13] | PBM binding z-score [14] | PBM binding z-score [15] | PBM binding z-score [16] | PBM binding z-score [17] | PBM binding z-score [18] | PBM binding z-score [19] | PBM binding z-score [20] |
| --- | --- | --- | --- | --- | --- | --- | --- | --- | --- | --- | --- | --- | --- | --- | --- | --- | --- | --- | --- | --- |
| AGGATGAGGTTAAGATCAGGGAAACAGAATACAT | 2.5 | 2.06 | 0.0836 | 2.16 | 0.492 | 3.06 | 1.63 | 1.38 | 0.783 | 1.01 | -0.114 | 0.973 | 0.72 | 0.516 | 1.27 | 1.56 | 1.2 | 1.9 | 1.63 | 2.1 |
| CCGACTGGTGCAGAAAGGTTACCATACCATCCGG | 0.086 | 0.429 | -0.181 | 0.491 | -0.9 | 1.73 | 0.848 | 1.18 | -0.313 | 0.336 | -0.779 | -0.294 | -0.872 | -1.11 | 1.03 | 1 | 0.0978 | 1.65 | -0.557 | 1.43 |
| TCTTGTAGATCAAAGGTTAAGAACGCCGAAGCCT | 2.02 | 2.28 | 0.21 | 2.16 | 0.138 | 4.96 | 8.19 | 7.86 | 7.43 | 8.26 | 2.38 | 3.76 | 0.351 | 0.234 | 1.19 | 2 | 0.16 | 2.42 | 0.244 | 1.86 |
| TGAATGAGGTTAAAGAGCAGGGAACGTGGCGTCG | 2.98 | 2.56 | -0.586 | 1.45 | 0.129 | 4.23 | 4.98 | 6.01 | 4.52 | 5.96 | 2.26 | 3.24 | -0.099 | -0.275 | 0.719 | 1.53 | -0.274 | 2.52 | 0.12 | 1.94 |
| CCTTACGAGTCAAGGTTATAGCACGGGTGGTACG | 0.585 | 0.946 | -0.0296 | 0.739 | 0.332 | 1.28 | 0.716 | 0.135 | -0.0857 | -0.0269 | -0.121 | 0.156 | -0.0742 | -0.146 | 1.14 | 0.823 | 0.506 | 0.888 | 0.784 | 1.07 |
| CCGACTGGGCCAAAAAGGTCATTGATGCCGATAA | 3.41 | 4.25 | 2.8 | 3.93 | -0.421 | 4.53 | 2.35 | 3.47 | 0.713 | 2.22 | 1.65 | 2.62 | -1.21 | -1.08 | 2.17 | 4.5 | 1.95 | 4.92 | 0.897 | 3.9 |
| CCACCAAGGTGAACAAGGTCGTTGATTACTATTC | 1.47 | 1.57 | 0.468 | 2.04 | -0.359 | 2.63 | 1.21 | 1.23 | -0.313 | 0.583 | 2.14 | 2.55 | 0.528 | 0.567 | 1.61 | 3.17 | 2.75 | 2.58 | 0.52 | 2.37 |
| ACTAGCAGGCCAAGTTTGGGTAACTCAAACAAAG | -0.442 | -0.634 | -0.575 | -0.304 | -0.8 | -0.339 | -0.414 | -0.541 | -0.687 | -0.687 | 0.555 | 0.362 | -0.71 | -1.1 | -0.788 | -0.378 | -0.687 | -0.383 | -0.573 | 0.143 |
| GGAACGAGGGCATTCGAGTTGATCGCATGGCGAT | 1.56 | 1.88 | -0.524 | 0.182 | -1 | 1.17 | 0.585 | 0.552 | -0.63 | 0.176 | 3.31 | 1.97 | -0.808 | -0.537 | -0.069 | 3.96 | 1.47 | 0.882 | -1.16 | 1.68 |
| ATCCCAAGGTGATCGTGAGGTCGTTGATACTAAC | 1.33 | 1.13 | 0.822 | 1.02 | -0.338 | 1.16 | 0.11 | 0.0594 | -0.299 | -0.346 | 0.258 | 0.592 | 0.328 | -0.0144 | 1.01 | 2.89 | 1.37 | 1.81 | 0.229 | 1.31 |
| TCTTGTAAATCAGCAGGTTAAGAAAGCTGGCCAA | 0.256 | 0.519 | -0.233 | 0.511 | -0.113 | 0.935 | -0.661 | 1.45 | 3.06 | 2.45 | 1.8 | -0.234 | -0.435 | -0.222 | 0.0187 | 0.477 | -0.284 | 0.789 | 0.26 | 0.224 |
| ATCGAAAGGTCGACGAGGTGAGTACACACCGTTT | 4.47 | 3.65 | 0.0409 | 2.84 | 0.25 | 4.44 | 2.84 | 3.38 | 1.11 | 2.41 | 0.467 | 2.23 | 0.931 | 1.06 | 1.57 | 3.19 | 0.753 | 3.6 | 0.262 | 3.82 |
| ACTATTAGTTGAGACGAGGGCAACCGCTAGGTTG | 0.861 | 0.155 | -0.0789 | 0.0826 | -0.113 | 0.374 | 0.327 | 0.207 | -0.122 | 0.0431 | 0.0597 | 0.177 | 0.243 | 0.359 | 0.0959 | 1.55 | 0.226 | 0.773 | 0.0804 | 1.15 |
| CCGAGTAGGTTATGGGGCAGTCAGGCAACGGTGA | 0.0419 | 0.326 | -0.0975 | 0.378 | -0.292 | 1.76 | 2.58 | 3.74 | 1.39 | 3.3 | 2.72 | 3.05 | -0.267 | -0.985 | 0.752 | -0.312 | 0.274 | -0.198 | 0.265 | 0.933 |

Reference: the supplement of paper PMC6555819
